# ZTA counter: ZTA (EBV) inhibition in EBNA-1 counter-screen; P03206; ZTA-DNA binding, fluorescence polarization; inhibition, % at 11 µM; AID 2234; 320,000 compounds, 0.15% hits; in the data active = inhibition above about 33%
# Target sequence (P03206 whole entry, looked up): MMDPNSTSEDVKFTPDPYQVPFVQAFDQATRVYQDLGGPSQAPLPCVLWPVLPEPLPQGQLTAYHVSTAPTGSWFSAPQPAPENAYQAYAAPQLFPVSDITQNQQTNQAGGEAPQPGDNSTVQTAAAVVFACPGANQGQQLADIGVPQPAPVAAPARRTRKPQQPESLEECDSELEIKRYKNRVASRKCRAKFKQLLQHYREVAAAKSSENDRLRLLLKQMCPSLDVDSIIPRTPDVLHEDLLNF
# PAFAH2 inh: PAFAH2 enzyme inhibitors, primary screen, biochemical, fluorescence polarization, human | inhibition, % at 3.39 µM | AID 492956, 2010 | recombinant PAFAH2, FP-rhodamine activity probe | Platelet-activating factor acetylhydrolase 2, cytoplasmic (Homo sapiens), Q99487 | 340,000 compounds, 0.99% hits;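 active = inhibition above the mean over all tested compounds plus 3 SD, cut at about 30% in these data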;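 note: inhibitors block probe labeling of enzyme so polarization drops; 0% = enzyme with DMSO and 100% = wells lacking PAFAH2 protein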
# PAFAH1B3 FP inh: PAFAH1B3 enzyme inhibitors, primary screen, biochemical, fluorescence polarization, human. inhibition, % at 3.39 µM. 340,000 compounds, 0.28% hits. Platelet-activating factor acetylhydrolase IB subunit alpha1 (Homo sapiens), Q15102. recombinant PAFAH1B3, FP-rhodamine probe;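 active = inhibition above the screen-wide average of all tested compounds plus 3 SD, cut at about 25% in these data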;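 note: 0% = enzyme with DMSO only and 100% = wells lacking PAFAH1B3 protein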
# PAFAH1B2 FP inh: PAFAH1B2 enzyme inhibitors, primary screen, biochemical, fluorescence polarization, human; inhibition, % at 3.39 µM; Platelet-activating factor acetylhydrolase IB subunit alpha2 (Homo sapiens), P68402; recombinant PAFAH1B2, FP-rhodamine activity probe; 340,000 compounds, 1.2% hits;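 active = inhibition above the mean of all tested compounds plus 3 SD, cut at about 24% in these data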;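 note: 0% = enzyme with DMSO and 100% = wells lacking PAFAH1B2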
# Target sequence (P68402 whole entry, looked up): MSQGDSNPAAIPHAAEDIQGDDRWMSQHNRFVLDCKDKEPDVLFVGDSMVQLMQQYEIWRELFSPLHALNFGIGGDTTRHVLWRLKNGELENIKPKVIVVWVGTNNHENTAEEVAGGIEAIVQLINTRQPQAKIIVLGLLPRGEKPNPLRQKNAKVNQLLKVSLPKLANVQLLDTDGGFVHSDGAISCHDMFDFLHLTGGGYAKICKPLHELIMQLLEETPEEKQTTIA
# EBNA-1 inh: EBNA-1 DNA-binding inhibitors, primary screen, biochemical, fluorescence polarization. inhibition, % at 14.8 µM. 300,000 compounds, 0.34% hits. AID 1950, 2009; in the data active = inhibition above about 28%
# pPAFAH FP inh: pPAFAH enzyme inhibitors, primary screen, biochemical, fluorescence polarization, human; Platelet-activating factor acetylhydrolase (Homo sapiens), Q13093; recombinant pPAFAH, FP-rhodamine probe fluorescence polarization; inhibition, % at 3.39 µM; 330,000 compounds, 1.5% hits; AID 463082, 2010;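 active = inhibition above the mean inhibition across the screen plus 3 SD, cut at about 25% in these data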;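 note: inhibitors block binding of the rhodamine activity-based probe so polarization drops; 0% = enzyme with DMSO and 100% = wells lacking pPAFAH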
# EBNA-1 confirm: EBNA-1 DNA-binding inhibitors, retest, confirmation, biochemical, fluorescence polarization, triplicate. 830 compounds, 35% hits. Recombinant EBNA-1 DBD, Cy5-DNA fluorescence polarization. shares compounds with EBNA-1 inh. inhibition, % at 14.8 µM;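 active = mean inhibition across replicates above a set limit taken from the earlier primary screen, cut at about 28% in these data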;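 note: plate controls were EBNA-1 protein with DMSO for no effect and wells lacking EBNA-1 for full effect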
# ZTA DNA inh trip: EBV Zta DNA binding inhibitors, counter-screen for EBNA-1 inhibitor project, biochemical, fluorescence polarization, triplicate; 830 tested, under 10 active; inhibition, % at 11.1 µM; Zta-ZRE DNA binding, Cy5 fluorescence polarization; shares compounds with EBNA-1 inh;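 active = mean inhibition over triplicates above a set limit taken from the primary EBNA-1 screen, cut at about 37% in these data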;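 note: purified full length Zta protein with Cy5 labeled ZRE DNA probe; 0% = Zta with DMSO and 100% = wells lacking Zta protein; inhibitors lower polarization by freeing the labeled DNA probe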
# * = called active by the depositor; · = no result shown. Sampled rows, rich in hits. Any-hit rate of the full collection: about 2.9%.
SMILES,ZTA counter,PAFAH2 inh,PAFAH1B3 FP inh,PAFAH1B2 FP inh,EBNA-1 inh,pPAFAH FP inh,EBNA-1 confirm,ZTA DNA inh trip
O=C(Nc1ccc(NC(=O)N2CCN(c3ccccc3O)CC2)cc1)N1CCN(c2ccccc2O)CC1,0,-5,-4,2,-2,9,·,·
COc1ccccc1NS(=O)(=O)c1cccc(-n2c(O)c(C=Nc3ccccc3C(=O)O)c3ccccc3c2=O)c1,10,83*,6,7,36*,30*,21,6
Cc1ccc(S(=O)(=O)/N=C(/c2ccc(F)cc2)N2CCCCC2)cc1,1,0,2,0,6,-1,·,·
COc1ccc(Cc2nnc(NC(=O)Nc3ccccc3F)s2)cc1OC,4,-4,6,3,37*,-8,71*,10
O=C1N/C(=C\c2ccccc2)C(O)=C1C=NCc1ccccc1,-6,4,10,-3,33*,3,10,9
COc1ccc(/C=C/C(=O)Oc2cccc(/C=N/NC(=O)COc3c(C)cccc3C)c2)cc1,4,-12,-20,-8,39*,3,74*,7
COc1ccc(-c2cn3c(C)c(C(=O)NCc4ccc5c(c4)OCO5)sc3n2)cc1,-13,12,-2,4,80*,11,126*,13
CCc1noc(C)c1C(=O)Nc1cc(Cl)ccc1N1CCOCC1,15,-3,14,3,7,0,·,·
Cc1ccc(C(=O)OCC(=O)c2ccc(S(=O)(=O)N3CCCCC3)cc2)o1,-11,2,5,3,-16,2,·,·
O=C(COC(=O)CCSc1ccccc1)Nc1ccc(F)cc1Cl,-15,8,4,11,-9,15,·,·
O=c1c2ccccc2nc(SCc2nc3ccccc3s2)n1Cc1ccco1,-6,5,-8,-9,49*,7,4,6
O=C(CSc1nccn1Cc1ccccc1)NC1CCCC1,4,1,8,-1,-1,2,·,·
CC[C@H](C)/C=C(C)/C=C/C1=CC2=CC(=O)[C@]3(C)OC(=O)[C@@H](C(C)=O)[C@@H]3C2=CO1,15,16,-10,7,-12,24,·,·
CCOC(=O)Cc1csc(NC(=O)CSc2nc(N)c3c(C)c(C)sc3n2)n1,3,-3,8,0,169*,5,7,5
COC(=O)Cc1c(C)c2ccc(OC3CCCCC3=O)c(C)c2oc1=O (centres undefined),24,1,-7,-3,125*,6,-1,-4
COc1cc(C(=S)N2CCOCC2)cc(OC)c1OS(=O)(=O)c1ccc(Cl)cc1,-12,2,3,2,0,2,·,·
Cc1sc(N)nc1-c1ccccc1,17,9,8,4,1,0,·,·
Cc1ccccc1-c1cc(C(=O)NCC2CC2)nn1CC1CC(c2cccc([N+](=O)[O-])c2)=NO1 (centres undefined),-1,5,-2,4,·,7,·,·
Cc1ccc2nc(-c3ccc(NC(=O)C(C)N4C(=O)c5ccccc5C4=O)cc3)sc2c1 (centres undefined),-5,-17,-8,2,33*,-4,10,16
COc1ccc(NC(=O)c2cccc(NC(=O)c3ccccc3)c2)cc1,-13,-1,1,-6,68*,3,-5,-4
CCCCOc1ccccc1C(=O)N(Cc1ccco1)C1CCS(=O)(=O)C1 (centres undefined),-1,-3,4,6,-2,4,·,·
Cc1ccc(C(=O)COC(=O)CNC(=O)CN2C(=O)c3ccccc3C2=O)cc1,4,-3,3,7,33*,1,28*,-4
NS(=O)(=O)c1ccc(CCNC(=O)c2cc(-c3ccccn3)nc3ccc(Br)cc23)cc1,-1,-20,-17,-11,43*,-24,36*,3
Cc1cc(C)c2c(N)c3cccc(C)c3nc2n1,-10,0,2,0,-1,-1,·,·
COC(=O)[C@H](Cc1ccccc1)NC(=O)NCc1ccc(C)cc1,6,·,·,·,3,0,·,·
SMILES,ZTA counter,PAFAH2 inh,PAFAH1B3 FP inh,PAFAH1B2 FP inh,EBNA-1 inh,pPAFAH FP inh,EBNA-1 confirm,ZTA DNA inh trip
COc1ccccc1Nc1nnc(SCC(=O)NC(=O)Nc2ccc3c(c2)OCCO3)s1,5,-2,6,5,36*,3,15,11
O=C(COC(=O)c1nc(Cl)ccc1Cl)NCc1ccc(Cl)cc1Cl,·,4,6,5,·,·,·,·
Cc1ccc2[nH]c(=O)c(CN(Cc3cccs3)C(=S)NCC3CCCO3)cc2c1 (centres undefined),9,-5,0,3,44*,-3,17,-5
CC1(C)CC2CC(C)(CN2C(=O)Cc2ccccc2)C1 (centres undefined),-5,1,-2,5,4,0,·,·
O=C(Nc1cccc(NC(=O)c2cccs2)c1)c1ccc(Br)cc1,13,-3,-3,-3,70*,0,75*,9
COc1ccccc1NS(=O)(=O)c1cc(NC(=O)c2ccc3ccccc3n2)ccc1Cl,-14,-31,-19,-13,52*,-2,3,5
CCCNC(=O)NC(=O)CSc1nc2ccccc2c(=O)n1Cc1ccncc1,2,1,-3,-7,2,1,·,·
Nc1c(C(=O)Nc2ccccc2)sc2nc(-c3ccco3)ccc12,19,8,9,7,54*,17,59*,11
CCOCCCNC(=S)N1CCN(Cc2ccc3c(c2)OCO3)CC1,18,3,-4,2,-5,6,·,·
COC(=O)C1=C(CSc2nc3ccccc3s2)NC(=O)NC1c1ccc(F)cc1 (centres undefined),-3,-6,-7,-2,42*,1,16,2
O=C(CSc1ncccc1-c1nc2ccccc2[nH]1)N1CCc2ccccc21,-7,-14,5,-1,32*,1,9,4
Cc1cc(N2CCOCC2)ccc1/C=C1\NC(=O)N(CC(=O)Nc2ccccc2C)C1=O,12,3,7,7,42*,4,6,-5
O=C1N=C(N2CCCCC2)S/C1=C\c1cn[nH]c1-c1ccccc1,14,-4,2,0,91*,-9,15,0
CCc1nnc(NC(=O)CSc2nc3cc4c(cc3cc2C)OCCO4)s1,0,-16,-16,-9,102*,-4,98*,12

# Screening results as filed in PubChem.
